Assay [1] relates to Wnt5a (protein binding on small-molecule microarray). In words: small molecules binding Wnt5a protein – biophysical, small-molecule microarray, 635/667 nm fluorescence, primary screen (AID 1142).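 Note: fluorescence read at 667 nm with signal to noise per printed feature.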 The following applies: 635 nm fluorescence, higher = more signal.
Assay [2] in a line: ATP-based viability of Huh7 replicon cells – cell-based, CellTiter-Glo luminescence, basal, 48 h, cytotoxicity control for HCV replication inhibitor project, primary screen (AID 1143).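 Note: Huh7 hepatoma cells carrying a hepatitis C replication reporter with no stimulus; test concentration not given here.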 The settings on record: higher = more signal, called active from +8 up or from −8 down.
The nature of assay [3]: Pseudomonas biofilm growth suppression – PAO1 strain, BacTiter-Glo luminescence, LB-PBS, primary screen (AID 1144). The following applies: P. aeruginosa PAO1 biofilm, 12 h, higher = more signal.
Assay [4] in a line: basal CRE-LacZ reporter activity in PC12 – cell-based, unstimulated, primary screen (AID 1145). The settings on record: no forskolin, luminescence, 4.5 h, higher = more signal, called active from +8 up or from −8 down.
Assay [5] is described as follows: forskolin-driven CRE-LacZ activity in PC12 – cell-based, CRE-LacZ reporter, forskolin-stimulated, primary screen (AID 1146).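 Note: PC12 cells with 6xCRE LacZ reporter stimulated by forskolin 10 µM; beta-galactosidase reporter signal reflecting CREB driven transcription.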 The following applies: luminescence, 4.5 h, higher = more signal, called active from +8 up or from −8 down.
The target of assay [6] is Streptavidin (Streptomyces avidinii) (UniProt P22629). The experiment in a line: compounds binding control protein streptavidin – biophysical, small-molecule microarray, 635/667 nm fluorescence, artefact control for SMM compound annotation, primary screen (AID 1147).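 Note: signal reflects streptavidin binding to arrayed compounds as a control protein.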 The settings on record: higher = more signal.
Sequence of Streptavidin (Streptomyces avidinii) (P22629 whole entry, looked up): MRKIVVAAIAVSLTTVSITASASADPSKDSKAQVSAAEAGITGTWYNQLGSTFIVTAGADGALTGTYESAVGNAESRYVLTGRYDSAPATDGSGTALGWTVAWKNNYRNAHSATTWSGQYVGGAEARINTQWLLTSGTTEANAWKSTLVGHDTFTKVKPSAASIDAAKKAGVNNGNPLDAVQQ
The nature of assay [7]: probe aInhba binding on compound microarray – biochemical, small-molecule microarray, 635/667 nm fluorescence, primary screen (AID 1148).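 Note: score merges 667nm spot fluorescence with signal-to-noise for antibody binding to printed compounds.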 The settings on record: higher = more signal.
Assay [8] has as its target Torsin-1A (Homo sapiens) (UniProt O14656). In words: TOR1A wild-type binding on microarray – cell lysate, small-molecule microarray, lysate, 635/667 nm, primary screen (AID 1149). The following applies: COS7 hTOR1A-WT lysate, 635 nm fluorescence, higher = more signal.
The target is the same in assay [9]. The experiment in a line: torsin A mutant lysate binding on microarrays – cell lysate, small-molecule microarray, COS7 lysate, 635/667 nm fluorescence, primary screen (AID 1150).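 Note: score pools 667 nm emission and signal to noise measuring lysate protein binding.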 The settings on record: COS7 hTOR1A mutant lysate, 635 nm fluorescence, higher = more signal.
Assay [10] has as its system Sonic hedgehog protein (Shh). In words: Sonic hedgehog microarray binding compounds – biochemical, small-molecule microarray, 635/667 nm fluorescence, primary screen (AID 1151).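 Note: Shh protein binding to compounds spotted on small-molecule microarray slides; score combines spot fluorescence intensity with signal-to-noise across triplicate slides.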 The following applies: 635 nm fluorescence, higher = more signal.

Active and inactive are the calls of the source. Unless noted, the rule behind the calls is not given here.

Sequence of Torsin-1A (Homo sapiens) (O14656 whole entry, looked up): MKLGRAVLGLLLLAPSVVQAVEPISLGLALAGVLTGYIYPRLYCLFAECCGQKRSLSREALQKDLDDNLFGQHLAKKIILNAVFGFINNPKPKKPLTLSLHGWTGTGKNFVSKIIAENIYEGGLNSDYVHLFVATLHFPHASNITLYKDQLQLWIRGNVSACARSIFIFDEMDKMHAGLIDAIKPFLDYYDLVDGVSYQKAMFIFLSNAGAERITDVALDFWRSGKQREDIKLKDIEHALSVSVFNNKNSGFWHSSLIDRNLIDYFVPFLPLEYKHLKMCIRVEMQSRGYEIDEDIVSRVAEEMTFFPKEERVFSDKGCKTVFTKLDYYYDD

For the compound `Cc1ccccc1C(O)C1C=CC2C(=O)N(C)C(=O)C2N1N(c1ccccc1)c1ccccc1` (stereo not given), the composite z-score in [1] was 0.613; in [6], 0.115; in assay [7] it was 1.15; in the assay with Torsin-1A (Homo sapiens) [8], -0.0241; in the assay with Torsin-1A (Homo sapiens) [9], 0.0289; in [10], 0.188. Further, the z-score was -0.0897 (inactive) in assay [2], -0.588 (inactive) in [3], -0.136 (inactive) in assay [4] and -0.0376 (inactive) in assay [5].

For the compound `COC(=O)[C@@]1(Cc2ccc(OC)cc2)[C@H]2c3cc(C(=O)N(C)C)n(C[C@H](O)CO)c3C[C@H]2CN1C(=O)c1ccccc1`, the composite z-score was 0.533 in [1]; 1.41 in assay [6]; 0.116 in assay [7]; 0.219 with Torsin-1A (Homo sapiens) [8]; 1.16 in the assay with Torsin-1A (Homo sapiens) [9]; -0.753 in [10]. In addition, the z-score in [2] was -2.58 (inactive); in assay [3] it was -0.0273 (inactive); in assay [4], 0.39 (inactive); in [5] it was 1.33 (inactive).

As for `NCCCCCNC(=O)[C@@H]1C[C@@H]2C(=O)NCC(=O)N2[C@@H]1c1cccc(OCCO)c1`, the composite z-score in assay [1] came to 0.468; in assay [6], 0.519; in assay [7], 0.188; with Torsin-1A (Homo sapiens) [8], 0.666; in the assay with Torsin-1A (Homo sapiens) [9] it was 0.59; in assay [10], 1.29. The z-score is 0.267 (inactive) in assay [2], 0.771 (inactive) in assay [3], -0.667 (inactive) in [4] and -0.496 (inactive) in assay [5].

Turning to `O=C1O[C@@H](c2ccccc2)[C@@H](c2ccccc2)N2[C@@H](c3ccccc3OCCO)[C@]3(C(=O)Nc4ccc(C#CCCO)cc43)[C@@H](C(=O)N3CCCCCCC3)[C@H]12`, the composite z-score in assay [1] came out at 2.37; in assay [6], 4.08; in assay [7], 2.42; in the assay with Torsin-1A (Homo sapiens) [8], 3.06; with Torsin-1A (Homo sapiens) [9], 2.96; in assay [10], 1.78. In addition, the z-score in [2] was -3.74 (inactive); in assay [3], -0.163 (inactive); in [4], 0.245 (inactive); in assay [5], 0.337 (inactive).

In the case of `CCCCO[C@H]1C[C@H]2C(I)=C[C@@H]1C(=O)[C@]21CO1`, the composite z-score in assay [1] is -0.0784; in assay [6], -0.258; in [7] it was -0.161; in the assay with Torsin-1A (Homo sapiens) [8] it was -0.336; with Torsin-1A (Homo sapiens) [9], -0.145; in assay [10], 0.816. Further, the z-score in assay [2] is -0.232 (inactive); in [3] it was 0.0666 (inactive); in assay [4], 0.496 (inactive); in [5], 0.672 (inactive).

As to `COc1ccc([Si](C)(C)[C@H]2[C@H](CCO)O[C@@]3(C(=O)N(Cc4cccc(N5C(=O)COc6ccccc65)c4)c4ccccc43)[C@@H]2C)cc1`, the composite z-score in assay [1] was -0.285; in [6], 0.174; in assay [7], -0.128; with Torsin-1A (Homo sapiens) [8] it was -0.451; with Torsin-1A (Homo sapiens) [9], -0.298; in assay [10], 0.419. Besides, the z-score in assay [2] was -6.25 (inactive); in [3], -1.83 (inactive); in assay [4] it was 2.41 (inactive); in assay [5], -1.52 (inactive).

Regarding `C=CCOC(=O)[C@H]1[C@@H]2C(=O)O[C@@H](c3ccccc3)[C@@H](c3ccccc3)N2[C@@H](c2ccc(OCCOC(=O)[C@H]3C[C@H]4C(=O)N[C@@H](CC(C)C)C(=O)N4[C@H]3c3cccc(OCCO)c3)cc2)[C@]12C(=O)Nc1ccc(I)cc12`, the composite z-score was 0.725 in assay [1]; 0.205 in [6]; -0.154 in [7]; 0.644 with Torsin-1A (Homo sapiens) [8]; 0.908 with Torsin-1A (Homo sapiens) [9]; 1.73 in assay [10]. Besides, the z-score in assay [2] was 0.0478 (inactive); in [3] it was 0.568 (inactive); in assay [4], 0.411 (inactive); in assay [5] it was -0.368 (inactive).

Consider `COc1ccc([Si](C)(C)[C@@H]2[C@@H](CCO)O[C@]3(C(=O)N(Cc4ccc(N5CCCCC5=O)cc4)c4ccccc43)[C@H]2C)cc1`, for which the composite z-score in assay [1] was 0.123; in assay [6], 0.269; in [7] it was -0.0471; with Torsin-1A (Homo sapiens) [8] it was 0.0458; in the assay with Torsin-1A (Homo sapiens) [9], 0.342; in [10], 1.72. In addition, the z-score in assay [2] was -7.34 (inactive); in [3], -0.701 (inactive); in assay [4] it was 8.03 (active); in assay [5] it was -1.2 (inactive).

Regarding `CN(C)c1ccc(C(O)C2C=CC3C(=O)N(c4ccccc4)C(=O)C3N2Nc2ccc([N+](=O)[O-])cc2)cc1` (stereo not given), the composite z-score in assay [1] was 0.0074; in [6] it was 0.769; in assay [7], -0.0736; in the assay with Torsin-1A (Homo sapiens) [8], 0.603; with Torsin-1A (Homo sapiens) [9], 0.377; in assay [10], -0.13. The z-score in assay [2] was -0.619 (inactive); in assay [3], 0.108 (inactive); in assay [4], 0.49 (inactive); in assay [5], -0.464 (inactive).

Consider `CC(C)OC(=O)C=C1C[C@@H](c2ccc(C(F)(F)F)cc2)O[C@@H](c2ccc(C(F)(F)F)cc2)O1`, for which the composite z-score in assay [1] is -0.1; in assay [6] it was -0.208; in assay [7], -0.157; in the assay with Torsin-1A (Homo sapiens) [8], 0.827; in the assay with Torsin-1A (Homo sapiens) [9], 0.483; in assay [10] it was -0.831. The z-score in [2] is -3.23 (inactive); in assay [3], -1.17 (inactive); in assay [4] it was -0.723 (inactive); in assay [5], -0.163 (inactive).

Turning to `CN1C(=O)C2C=CC(C(O)c3ccc(F)cc3)N(Nc3ccccc3)C2C1=O` (stereo not given), the composite z-score is -0.126 in assay [1]; 0.473 in assay [6]; 0.203 in [7]; -0.319 in the assay with Torsin-1A (Homo sapiens) [8]; 0.363 with Torsin-1A (Homo sapiens) [9]; 0.137 in assay [10]. For the same compound, the z-score in assay [2] was 0.457 (inactive); in [3], -0.293 (inactive); in assay [4] it was 0.0535 (inactive); in [5], 0.754 (inactive).

Values taken from PubChem BioAssay.
